# PubChem BioAssay
# The source made the active and inactive calls.
# Test: probe aXIP binding to arrayed compounds – biochemical, NeuroSMM set, 635/667 nm fluorescence, primary screen (AID 1119);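 note: probe is the protein aXip251-270 applied at 1 µg/mL to compound-printed slides; binding of probe to printed compounds measured as 667 nm fluorescence plus signal to noise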
# Conditions: small-molecule microarray, higher = more signal, called active from +8 up or from −8 down
row,SMILES,composite Z-score
1,O=C(NCc1ccc(F)cc1)[C@H]1C[C@H]2C(=O)NCC(=O)N2[C@H]1c1ccc(O)cc1,0.534 (inactive)
2,CCOC(=O)C[C@H]1[C@H](OC(=O)Cc2ccc3c(c2)OCO3)[C@@H](NC(=O)c2ccc3ccccc3n2)c2cc(OCCCO)ccc2N1C(=O)c1ccccc1,0.221 (inactive)
3,COc1cc2c(cc1O)C(C1CC1)N(C)CC2 (stereo not drawn),-0.519 (inactive)
4,COC(=O)C1=CC(CCCO)=CC(c2cccs2)N(Cc2cccc(OC(F)(F)F)c2)C=C1C(=O)OC (stereo not drawn),0.387 (inactive)
5,COCCCNC(=O)[C@@]1(Sc2ccc(C)cc2)CC(=O)N(C2Cc3ccccc3C2)[C@@H]1c1ccc(CO)cc1,1.23 (inactive)
6,CN(C)c1ccc(C(O)C2C=CC3C(=O)NC(=O)C3N2Nc2ccccn2)cc1 (stereo not drawn),0.378 (inactive)
7,COc1ccccc1CN1C(=O)c2ccccc2[C@](Cc2ccccc2I)(C(=O)O)[C@@H]1c1ccc(CO)cc1,0.114 (inactive)
8,CC(C)N1CC=CC23O[C@@H]4C=CCCOC(=O)C4[C@H]2C(=O)N(CCCO)[C@@H]3C1=O (stereo partly drawn),-0.472 (inactive)
9,COc1ccc(C(=O)Nc2ccc(CN3C(=O)[C@]4(O[C@H](CC(=O)N5Cc6ccccc6C[C@H]5CO)[C@@H]([Si](C)(C)c5ccc(OC)cc5)[C@@H]4C)c4ccccc43)cc2)cc1,-0.236 (inactive)
10,Cn1cccc1C(O)C1C=CC2C(=O)N(c3ccccc3)C(=O)C2N1Nc1ccccc1 (stereo not drawn),0.581 (inactive)
11,CCOC(=O)C[C@H]1[C@H](OC(=O)c2cc3ccccc3oc2=O)[C@@H](NC(=O)CC(C)C)c2cc(OCCCO)ccc2N1C(=O)c1ccc2ccccc2n1,-0.077 (inactive)
12,CC[C@@H]1C=C(C(=O)O)[C@H](c2ccccc2)N1S(=O)(=O)c1ccc(C)cc1,-0.12 (inactive)
13,C=CC[C@@H](OC(=O)Nc1ccc(SC)cc1)c1ccc(O)c(F)c1,0.452 (inactive)

# Test: probe aNOTCH3 binding on compound microarray – biochemical, small-molecule microarray, 635/667 nm fluorescence, primary screen (AID 1120);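 note: probe is a biotin-tagged antibody raised against NOTCH3 rather than NOTCH3 protein; score merges spot fluorescence near 667 nm with spot signal to noise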
# Conditions: higher = more signal
row,SMILES,composite z-score
1,C[C@@H]1NC(=O)[C@@H](Cc2ccccc2)NC(=O)[C@@]23C(=O)N[C@@H](Cc4ccccc4)C2[C@H](C)[C@@]2(C)O[C@H]2C3/C=C/C/C=C\CNC1=O (stereo partly drawn),-0.277
2,COc1cccc(C)c1NC(=O)O[C@H]1[C@H](OC(=O)Nc2ccc3c(c2)OCO3)[C@@H](OC(=O)Nc2ccc3c(c2)OCO3)[C@@H](OC)O[C@@H]1CO,0.508
3,C=C(COC)/C(=C/C[C@H](OC(=O)c1ccncc1)c1ccc(CO)o1)c1cnc2ccccc2c1,0.0282
4,CC(C)=C1C(=O)C(c2ccccc2)=C2CN3C(=O)N(CCc4ccccc4)C(=O)[C@]3(Cc3ccc(C(F)(F)F)cc3)[C@H]21,0.34
5,CCCCNC(=O)c1ccc(C#CC(C)(C)C)c(OC(C)=O)c1,0.0744
6,C=CCC(OC(C)=O)[C@@H]1[C@@H](N(Cc2cccc3ccccc23)C(=O)Cc2ccc(OC)cc2)c2cc(OCCCO)ccc2N1C(=O)c1ccc(-c2ccccc2)cc1 (stereo partly drawn),-0.0647
7,COc1cc(NN2C(C(O)c3ccc(N(C)C)cc3)C=CC3C(=O)N(c4ccccc4)C(=O)C32)cc(OC)c1OC (stereo not drawn),0.448
8,CCCC[C@@H](O)C1=C(COC)C[C@H]2C(=O)N(C)C(=O)[C@H]2[C@H]1CO,-0.139
9,CC1CC/C=C\[C@H]2OC34C=CCN(c5ccc6ccccc6c5)C(=O)[C@H]3N(CCCO)C(=O)[C@@H]4C2C(=O)O1 (stereo partly drawn),-0.276
10,CC(C)C(CO)N1C(=O)[C@@H]2[C@H]3C(=O)OCC=C[C@H]3OC23C=CCN(c2ccc(Cl)cc2)C(=O)[C@@H]13 (stereo partly drawn),-0.171
11,CCCN1C(=O)[C@@]2(Cc3ccccc31)N=C(c1ccc(OCCCO)cc1)O[C@H]2c1ccccc1,0.0916
12,O=C(O)[C@@H]1[C@@H]2C(=O)N(c3ccccc3)C(=O)[C@@H]2C[C@@H]1Sc1ccccc1,-0.0932
13,COCCOC(=O)N1C(=O)[C@@]2(c3cc(C#CCNC(N)=O)ccc31)[C@H](C(N)=O)[C@H]1C(=O)O[C@H](c3ccccc3)[C@H](c3ccccc3)N1[C@@H]2c1ccccc1OCCO,0.133
14,COC(=O)[C@@]1(Cc2ccc(OC)cc2)[C@H]2c3cc(C(=O)N4CCCC4)n(CCO)c3C[C@H]2CN1C(=O)c1ccccc1,0.302
15,C[N+](C)(C)CCCCCCNC(=O)[C@@H]1C[C@@H]2C(=O)N3CCC[C@H]3C(=O)N2[C@@H]1c1ccc(O)cc1,0.0591
16,O=C1O[C@@H](c2ccccc2)[C@@H](c2ccccc2)N2[C@@H](c3ccc(O)cc3)[C@]3(C(=O)Nc4ccc(C#CCCO)cc43)[C@@H](C(=O)N3CCN(c4ncccn4)CC3)[C@H]12,0.148
17,CC(C)c1ccc(NN2C(C(O)c3ccc(F)cc3)C=CC3C(=O)N(c4ccccc4)C(=O)C32)cc1 (stereo not drawn),0.378
18,C[N+](C)(C)CCCC[C@@H]1NC(=O)[C@@H]2C[C@H](C(=O)NCCCCCCN)[C@H](c3cccc(OCCO)c3)N2C1=O,0.39

row,SMILES,composite z-score
1,Cc1ccc(S[C@]2(C(=O)NCC(F)(F)F)CC(=O)N(Cc3cc(C(F)(F)F)cc(C(F)(F)F)c3)[C@@H]2c2ccc(CO)cc2I)cc1,-0.291
2,C=C[C@H]1C(C(=O)OCC)=CC[C@@H](c2ccccc2)N1S(=O)(=O)c1ccc(C)cc1,0.382
3,CCCCN1CC=CC23O[C@@H]4/C=C\CCCOC(=O)C4[C@H]2C(=O)N(CCO)[C@@H]3C1=O (stereo partly drawn),-0.426
4,CCCCN1CC=CC23O[C@@H]4/C=C\CCC(C)OC(=O)C4[C@H]2C(=O)N(CCCO)[C@@H]3C1=O (stereo partly drawn),-0.41
5,O=C(NCc1ccc(F)cc1)[C@H]1C[C@H]2C(=O)NCC(=O)N2[C@H]1c1ccc(O)cc1,0.0066
6,CCOC(=O)C[C@H]1[C@H](OC(=O)Cc2ccc3c(c2)OCO3)[C@@H](NC(=O)c2ccc3ccccc3n2)c2cc(OCCCO)ccc2N1C(=O)c1ccccc1,-0.124
7,COc1cc2c(cc1O)C(C1CC1)N(C)CC2 (stereo not drawn),-0.257
8,COC(=O)C1=CC(CCCO)=CC(c2cccs2)N(Cc2cccc(OC(F)(F)F)c2)C=C1C(=O)OC (stereo not drawn),0.208
9,COCCCNC(=O)[C@@]1(Sc2ccc(C)cc2)CC(=O)N(C2Cc3ccccc3C2)[C@@H]1c1ccc(CO)cc1,-0.157
10,CN(C)c1ccc(C(O)C2C=CC3C(=O)NC(=O)C3N2Nc2ccccn2)cc1 (stereo not drawn),-0.0419
11,COc1ccccc1CN1C(=O)c2ccccc2[C@](Cc2ccccc2I)(C(=O)O)[C@@H]1c1ccc(CO)cc1,0.0961
12,CC(C)N1CC=CC23O[C@@H]4C=CCCOC(=O)C4[C@H]2C(=O)N(CCCO)[C@@H]3C1=O (stereo partly drawn),-0.112
13,COc1ccc(C(=O)Nc2ccc(CN3C(=O)[C@]4(O[C@H](CC(=O)N5Cc6ccccc6C[C@H]5CO)[C@@H]([Si](C)(C)c5ccc(OC)cc5)[C@@H]4C)c4ccccc43)cc2)cc1,-0.0377
14,Cn1cccc1C(O)C1C=CC2C(=O)N(c3ccccc3)C(=O)C2N1Nc1ccccc1 (stereo not drawn),0.346
15,CCOC(=O)C[C@H]1[C@H](OC(=O)c2cc3ccccc3oc2=O)[C@@H](NC(=O)CC(C)C)c2cc(OCCCO)ccc2N1C(=O)c1ccc2ccccc2n1,0.191
16,CC[C@@H]1C=C(C(=O)O)[C@H](c2ccccc2)N1S(=O)(=O)c1ccc(C)cc1,0.191
17,C=CC[C@@H](OC(=O)Nc1ccc(SC)cc1)c1ccc(O)c(F)c1,-0.0647
